This is an account of results in PubChem BioAssay (NCI).

What all share (assay): NCI-60 one-dose screen, 48 h (100 = growth as untreated, 0 = no growth, -100 = all killed)
What all share (conditions): 10 µM unless noted

Experiment [1] has as its system NCI-H23 lung.
The subject of experiment [2] is NCI-H226 lung.
The test system of experiment [3] is NCI-H322M lung.
In experiment [4] the test system is HOP-62 NSCLC.
Experiment [5] has as its system NCI-H460 lung.
In experiment [6] the test system is NCI-H522 lung.
In experiment [7] the test system is A549/ATCC NSCLC.
Experiment [8] deals with 786-0 renal.
The test system of experiment [9] is COLO 205 colon.
The subject of experiment [10] is DU-145 prostate.
The subject of experiment [11] is K-562 leukemia.
In experiment [12] the test system is MALME-3M melanoma.
In experiment [13] the test system is MDA-MB-231 breast.
The test system of experiment [14] is RXF 393 renal.
Experiment [15] relates to SF-268 CNS.
Experiment [16] concerns SF-295 CNS.
The subject of experiment [17] is SF-539 CNS.
For experiment [18], the system named is UACC-257 melanoma.
Experiment [19] deals with M14 melanoma.
Experiment [20] has as its system HCT-15 colon.

This is part of a sample that, as a whole, favours compounds with a hit. Of some 83,000 tested, about 20% had one in any assay.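 Cell lines were cultured in 96-well plates, exposed to a single compound concentration, and assessed for percent growth 48 hours later.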 Values without a mark were called inactive. The source made the active and inactive calls. The calls were made as follows: active = growth percent below 10; inactive = the rest.

In the case of `Cc1cc(C)c2c(c1)N1OC(C2)C[C@H]1/C=C/c1ccccc1` (stereo not given in full), the growth is 88.5% in experiment [1]; 77.6% in experiment [2]; 81.3% in experiment [3]; 111% in experiment [4]; 112% in experiment [5]; 84.7% in [6]. The growth was 95.2% in experiment [7]; 102% in experiment [8]; 111% in experiment [9]; 117% in experiment [10]; 88.2% in [11]; 103% in experiment [12]. Further, the growth was 101% in [13]; 115% in experiment [14]; 107% in experiment [15]; 108% in [16]; 111% in experiment [17]; 113% in experiment [18]. In addition, the growth in [19] is 104%; in experiment [20], 88.7%.
As for `CCC[C@H](N[C@@H](C)C(=O)N1[C@H](C(=O)O)C[C@@H]2CCCC[C@@H]21)C(=O)OCC`, the growth was 94.2% in experiment [1]; 105% in experiment [2]; 103% in [3]; 123% in experiment [4]; 116% in experiment [5]; 102% in experiment [6]. Further, the growth in experiment [7] was 91.4%; in experiment [8], 103%; in experiment [9], 111%; in [10], 111%; in experiment [11] it was 116%; in experiment [12], 94.2%. Besides, the growth in [13] is 90.4%; in [14], 114%; in [15] it was 105%; in experiment [16], 111%; in experiment [17], 91.4%; in [18] it was 97.9%. Besides, the growth in experiment [19] is 113%; in experiment [20], 99.3%.
For `CO[C@H]1CC(O[C@@H]2/C(C)=C/C[C@@H]3C[C@@H](C[C@]4(CC[C@H](C)[C@@H](C5CCCCC5)O4)O3)OC(=O)[C@@H]3C=C(C)/C(=N/O)[C@H]4OC/C(=C\C=C\[C@@H]2C)[C@]43O)O[C@@H](C)C1O` (stereo not given in full), the growth in experiment [1] is -76.2% (active); in experiment [2], -84.2% (active); in experiment [3] it was -78% (active); in experiment [4], -88.8% (active); in experiment [5], -82.3% (active); in [6] it was -73.4% (active). For the same compound, the growth is -82.9% (active) in experiment [7]; -91.1% (active) in experiment [8]; -79.4% (active) in [9]; -96.1% (active) in [10]; -36.7% (active) in [11]; -46.3% (active) in [12]. For the same compound, the growth was -89% (active) in experiment [13]; -97.2% (active) in experiment [14]; -92.2% (active) in experiment [15]; -89.5% (active) in experiment [16]; -68.8% (active) in [17]; -81.6% (active) in experiment [18]. For the same compound, the growth in experiment [19] is -81.4% (active); in experiment [20], -75.1% (active).
As to `C=C(C[C@](O)(C(=O)/C=C/c1ccc(Cl)cc1)C(=O)OC)c1ccccc1`, the growth is 64.4% in [1]; 89.7% in experiment [2]; 90.3% in [3]; 54% in experiment [4]; 88.6% in experiment [5]; 66% in [6]. In addition, the growth was 74.4% in experiment [7]; 84% in [8]; 60.4% in [9]; 97.4% in experiment [10]; 50.7% in experiment [11]; 95.7% in experiment [12]. Besides, the growth in experiment [13] is 71%; in experiment [14], 52.5%; in [15], 87.4%; in [16] it was 98.9%; in experiment [17], 75.8%; in experiment [18] it was 91.7%. Further, the growth in experiment [19] was 84.1%; in [20] it was 3.71% (active).
`CCOc1cc(-c2ccc[nH]2)[nH]c1/C=C1\N=C(C)C(C(=O)OC)=C1C`: the growth in experiment [1] is -59.4% (active); in [2] it was -61.9% (active); in experiment [3], -61.8% (active); in experiment [4], -58% (active); in [5], -79.4% (active); in [6], -50.1% (active). Also, the growth is -47.1% (active) in experiment [7]; -50.2% (active) in experiment [8]; -78.6% (active) in experiment [9]; -65.5% (active) in experiment [10]; -55.4% (active) in experiment [11]; -61.1% (active) in [12]. Further, the growth in experiment [13] is -62.6% (active); in [14], -72.5% (active); in experiment [15] it was -55.7% (active); in experiment [16] it was -69.8% (active); in experiment [17], -66.7% (active); in experiment [18], -56.7% (active). Besides, the growth is -59.9% (active) in [19] and -27% (active) in experiment [20].
Consider `COc1ccc(C(=O)Nc2nc(-c3ccc(Cl)cc3)cs2)cc1`, for which the growth was 114% in experiment [1]; 95.6% in [2]; 86.8% in [3]; 90.8% in experiment [4]; 105% in experiment [5]; 105% in [6]. The growth in [7] is 100%; in experiment [8] it was 108%; in [9], 102%; in [10], 111%; in [11], 104%; in experiment [12], 111%. Also, the growth in [13] is 105%; in [14] it was 97.1%; in [15], 105%; in experiment [16] it was 97.5%; in experiment [17] it was 93%; in experiment [18] it was 98.5%. The growth is 113% in [19] and 94.9% in experiment [20].
For the compound `Cc1ccsc1/C=C/C1=NCCCN1C`, the growth in experiment [1] is 97%; in experiment [2], 100%; in [3], 102%; in [4], 100%; in [5] it was 116%; in experiment [6], 91%. Moreover, the growth in experiment [7] is 99.7%; in experiment [8], 92.5%; in [9], 101%; in experiment [10], 112%; in [11], 101%; in experiment [12] it was 97%. Besides, the growth in experiment [13] was 99.3%; in experiment [14], 113%; in experiment [15] it was 111%; in [16], 95.6%; in experiment [17] it was 119%; in [18], 110%. In addition, the growth in [19] was 100%; in experiment [20] it was 109%.
